Values joined by “and” are separate entries in the source; they are usually repeats but may differ in a detail not shown here. Equal entries are not always repeated. About 2,000 (36%) of roughly 5,500 compounds were called active. About 18% were inconclusive and are not listed. Rule as the data show it: active = normalized growth mostly below about 0.91 (no sharp cut-off); inconclusive = no clear call, values can overlap the other calls; inactive = mostly above about 0.92. Some of the results follow.
Experiment: chemical genetic growth profiling, strain panel (AID 1159580);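 also: tested at 20 µM; growth read once vehicle control cultures reached saturation at 30 °C; 1 = growth at the plate median or of vehicle wells; lower values mean less growth of the strain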
Conditions: S. cerevisiae deletion strains, growth OD

Measured: normalized growth

COc1ccccc1OCC(O)CO (stereo not drawn)
inactive: locus YAL021C, strain ccr4, hits give low values 1.02 | locus YAL026C, strain drs2, hits give low values 1.02 | locus YAL030W, strain snc1, hits give low values 1.02 | locus YBL061C, strain skt5, hits give low values 1.02 | locus YBR009C, strain hhf1, hits give low values 1.02 | locus YBR021W, strain FUR4, hits give low values 1.02 | locus YBR023C, strain chs3, hits give low values 1.02 | locus YBR171W, strain sec66, hits give low values 1.04 | locus YBR229C, strain ROT2, hits give low values 1 | locus YBR231C, strain swc5, hits give low values 1.02 | locus YBR279W, strain paf1, hits give low values 1.03 | locus YCL011C, strain gbp2, hits give low values 1.02 | locus YCL016C, strain dcc1, hits give low values 1.02 | locus YCL029C, strain bik1, hits give low values 0.972 | locus YCL061C, strain MRC1, hits give low values 1.03 | locus YCL069W, strain vba3, hits give low values 1.01 | locus YCR088W, strain abp1, hits give low values 1.02 | locus YDL005C, strain med2, hits give low values 1.04 | locus YDL035C, strain GPR1, hits give low values 1.02 | locus YDL040C, strain nat1, hits give low values 1.02 | locus YDL074C, strain BRE1, hits give low values 1 | locus YDL101C, strain DUN1, hits give low values 1.01 | locus YDL134C, strain PPH21, hits give low values 0.997 | locus YDL185W, strain tfp1, hits give low values 1 | locus YDL192W, strain arf1, hits give low values 1 | locus YDR001C, strain nth1, hits give low values 1.02 | locus YDR069C, strain doa4, hits give low values 1.02 | locus YDR101C, strain arx1, hits give low values 0.972 | locus YDR137W, strain rgp1, hits give low values 1.03 | locus YDR159W, strain sac3, hits give low values 1.02 | locus YDR162C, strain NBP2, hits give low values 1.01 | locus YDR195W, strain ref2 1.02 | locus YDR297W, strain sur2, hits give low values 1.02 | locus YDR318W, strain mcm21, hits give low values 1.02 | locus YDR334W, strain swr1, hits give low values 1.03 | locus YDR335W, strain msn5, hits give low values 1.03 | locus YDR388W, hits give low values 0.99 | locus YDR392W, strain spt3, hits give low values 0.987 | locus YDR502C, strain sam2, hits give low values 1.02 | locus YEL003W, strain gim4, hits give low values 1.01 | locus YEL037C, strain rad23, hits give low values 1.02 | locus YEL061C, strain CIN8 (second series), hits give low values 1.02 | locus YEL061C, strain CIN8, hits give low values 1.03 | locus YER015W, strain faa2, hits give low values 1.02 | locus YER016W, strain bim1, hits give low values 1.04 | locus YER110C, hits give low values 0.988 | locus YER111C, strain swi4, hits give low values 1.02 | locus YER155C, strain BEM2 (second series), hits give low values 1.02 | locus YER155C, strain BEM2, hits give low values 1.01 | locus YER167W, strain BCK2, hits give low values 1 | locus YFR010W, strain ubp6, hits give low values 1.02 | locus YGL078C, strain dbp3, hits give low values 1.02 | locus YGL086W, strain mad1, hits give low values 1 | locus YGL167C, strain pmr1, hits give low values 1.02 | locus YGL173C, strain kem1, hits give low values 1.02 | locus YGL227W, strain vid30, hits give low values 1.03 | locus YGL240W, strain doc1, hits give low values 1.03 | locus YGL248W, strain PDE1, hits give low values 1.01 | locus YGL253W, strain hxk2, hits give low values 1.01 | locus YGR078C, strain PAC10, hits give low values 1.01 | locus YGR135W, strain pre9, hits give low values 1.04 | locus YGR252W, strain gcn5, hits give low values 1.22 | locus YHR013C, strain ard1, hits give low values 1.04 | locus YHR027C, strain rpn1, hits give low values 1.01 | locus YHR030C, strain SLT2, hits give low values 1 and 0.993 | locus YHR079C, strain IRE1 (second series), hits give low values 0.988 | locus YHR079C, strain IRE1, hits give low values 0.965 | locus YHR094C, strain hxt1, hits give low values 0.978 | locus YHR129C, strain ARP1, hits give low values 0.964 | locus YHR142W, strain chs7, hits give low values 1.03 | locus YHR200W, strain rpn10, hits give low values 1.01 | locus YIL066C, strain RNR3, hits give low values 1 | locus YIL073C, strain SPO22, hits give low values 1.05 | locus YIL125W, strain kgd1, hits give low values 1.01 | locus YIR030C, strain dcg1, hits give low values 0.99 | locus YJL092W, strain hpr5, hits give low values 1.03 | locus YJL095W, strain BCK1 (second series), hits give low values 1.02 | locus YJL095W, strain BCK1, hits give low values 1.03 and 0.964 | locus YJL115W, strain asf1, hits give low values 1.02 | locus YJL129C, strain trk1, hits give low values 1.04 | locus YJL134W, strain LCB3, hits give low values 1 | locus YJL154C, strain vps35, hits give low values 1.01 | locus YJL164C, strain tpk1, hits give low values 1.02 | locus YJL166W, strain qcr8, hits give low values 1.03 | locus YJL168C, strain set2, hits give low values 0.986 | locus YJL187C, strain SWE1 (second series), hits give low values 1.01 | locus YJL187C, strain SWE1, hits give low values 1.05 | locus YJR043C, strain POL32, hits give low values 1.01 | locus YJR066W, strain TOR1, hits give low values 0.924 | locus YKL009W, strain mrt4, hits give low values 1.01 | locus YKL068W, hits give low values 1.01 | locus YKL085W, strain MDH1 (second series), hits give low values 0.999 | locus YKL085W, strain MDH1, hits give low values 0.999 | locus YKL160W, strain elf1, hits give low values 1.02 | locus YKR001C, strain vps1, hits give low values 0.998 | locus YKR026C, strain gcn3, hits give low values 1.02 | locus YKR091W, strain srl3, hits give low values 1.02 | locus YLL001W, strain dnm1, hits give low values 1.02 | locus YLL026W, hits give low values 1.02 | locus YLL041C, strain sdh2, hits give low values 1.01 | locus YLR027C, strain aat2, hits give low values 1.01 | locus YLR039C, strain RIC1, hits give low values 1.02 | locus YLR058C, strain SHM2, hits give low values 1.01 | locus YLR102C, strain apc9, hits give low values 0.982 | locus YLR113W, strain HOG1, hits give low values 0.999 | locus YLR221C, strain rsa3, hits give low values 1.01 | locus YLR258W, strain gsy2, hits give low values 1.01 | locus YLR262C, strain YPT6 (second series), hits give low values 1.02 | locus YLR262C, strain YPT6, hits give low values 1.04 | locus YLR268W, strain sec22, hits give low values 1.01 | locus YLR320W, strain mms22, hits give low values 1.03 | locus YLR330W, strain CHS5, hits give low values 1.02 | locus YLR342W, strain FKS1 (second series), hits give low values 1.01 | locus YLR342W, strain FKS1, hits give low values 1.02 | locus YLR357W, strain rsc2, hits give low values 1.03 | locus YLR370C, strain arc18, hits give low values 1.02 | locus YLR371W, strain rom2, hits give low values 0.965 | locus YLR384C, strain iki3, hits give low values 1.02 | locus YLR418C, strain cdc73, hits give low values 1.06 | locus YML016C, strain PPZ1, hits give low values 1 | locus YML032C, strain rad52, hits give low values 1.01 | locus YML120C, strain ndi1, hits give low values 1.02 | locus YML124C, strain tub3, hits give low values 0.996 | locus YMR058W, strain fet3, hits give low values 1.02 | locus YMR078C, strain ctf18, hits give low values 0.99 | locus YMR125W, strain sto1, hits give low values 1.06 | locus YMR129W, hits give low values 1.02 | locus YMR205C, strain PFK2, hits give low values 1.02 | locus YMR223W, strain ubp8, hits give low values 1.03 | locus YMR231W, strain pep5, hits give low values 1.02 | locus YMR307W, strain GAS1, hits give low values 1.05 | locus YNL067W, strain RPL9B, hits give low values 1.02 | locus YNL071W, strain lat1, hits give low values 1.02 | locus YNL153C, strain GIM3, hits give low values 1.01 | locus YNL183C, strain NPR1, hits give low values 0.956 | locus YNL209W, strain ssb2, hits give low values 1.02 | locus YNL233W, strain BNI4, hits give low values 1.01 | locus YNL248C, strain rpa49, hits give low values 1.04 | locus YNL250W, strain rad50, hits give low values 1.02 | locus YNL271C, strain bni1, hits give low values 1.01 | locus YNL298W, strain CLA4, hits give low values 1.01 | locus YNL307C, strain MCK1, hits give low values 0.99 | locus YNL322C, strain KRE1 (second series), hits give low values 1.04 | locus YNL322C, strain KRE1, hits give low values 1.01 | locus YNR049C, strain mso1, hits give low values 1.02 | locus YNR052C, strain pop2, hits give low values 0.998 | locus YOL012C, strain htz1 0.827 | locus YOL147C, strain pex11, hits give low values 0.995 | locus YOR001W, strain rrp6, hits give low values 0.995 | locus YOR061W, strain CKA2, hits give low values 1.01 | locus YOR069W, strain VPS5, hits give low values 1.01 | locus YOR070C, strain gyp1, hits give low values 1.02 | locus YOR080W, strain dia2, hits give low values 1.04 | locus YOR083W, strain WHI5, hits give low values 1.02 | locus YOR106W, strain vam3, hits give low values 1.02 | locus YOR136W, strain idh2, hits give low values 0.994 | locus YOR144C, strain elg1, hits give low values 0.993 | locus YOR184W, strain ser1, hits give low values 1 | locus YOR231W, strain MKK1, hits give low values 0.991 | locus YOR265W, strain rbl2, hits give low values 1.02 | locus YOR270C, strain vph1, hits give low values 1.05 | locus YOR290C, strain snf2, hits give low values 0.99 | locus YOR316C, strain cot1, hits give low values 0.986 | locus YPL051W, strain arl3, hits give low values 1.01 | locus YPL078C, strain atp4, hits give low values 1.02 | locus YPL106C, strain sse1, hits give low values 1.01 | locus YPL240C, strain hsp82, hits give low values 1.02 | locus YPL256C, strain CLN2, hits give low values 0.977 | locus YPR119W, strain clb2, hits give low values 0.992 | locus YPR141C, strain kar3, hits give low values 0.996 | locus YPR163C, strain tif3, hits give low values 1.01 | locus YPR167C, strain met16, hits give low values 0.999 | strain wtn01, hits give low values 1.05

Source: PubChem BioAssay AID1159580 (chemical genetic matrix, 2015)
